Autofluor counter = compound fluorescence in toxin protease inhibitor counterscreen; compound autofluorescence counterscreen, microsphere flow cytometry; stronger effect = higher value; fluorescence intensity (test concentration not listed); 3.1% of 360,000 active; in the data active = fluorescence intensity above about 16000; inconclusive = no clear call, values can overlap the other calls
BoNT-F LC inh = BoNT F light chain protease inhibition; 0.22% of 360,000 active; Multiplex microsphere protease cleavage assay, flow cytometry; inhibition, % at 10 µM; in the data active = inhibition above about 35%, passing the limit was not always enough; inconclusive = no clear call, values can overlap the other calls; also: plate controls were buffer without enzyme for full effect and enzyme alone for no effect
CCHF vOTU inh = CCHFV vOTU protease inhibition; 0.55% of 370,000 active; AID 651958; inhibition, % at 11.5 µM; Pep-AMC fluorescence; in the data active = inhibition above about 30%; also: 0% = vehicle wells with enzyme and 100% = no enzyme wells
Anthrax LF prot = anthrax lethal factor protease inhibition. multiplex microsphere protease cleavage assay, LF. 0.12% of 360,000 active. inhibition, % at 10 µM. P15917; also: plate controls were buffer without enzyme for full effect and enzyme alone for no effect
Target sequence (P15917 whole entry, looked up): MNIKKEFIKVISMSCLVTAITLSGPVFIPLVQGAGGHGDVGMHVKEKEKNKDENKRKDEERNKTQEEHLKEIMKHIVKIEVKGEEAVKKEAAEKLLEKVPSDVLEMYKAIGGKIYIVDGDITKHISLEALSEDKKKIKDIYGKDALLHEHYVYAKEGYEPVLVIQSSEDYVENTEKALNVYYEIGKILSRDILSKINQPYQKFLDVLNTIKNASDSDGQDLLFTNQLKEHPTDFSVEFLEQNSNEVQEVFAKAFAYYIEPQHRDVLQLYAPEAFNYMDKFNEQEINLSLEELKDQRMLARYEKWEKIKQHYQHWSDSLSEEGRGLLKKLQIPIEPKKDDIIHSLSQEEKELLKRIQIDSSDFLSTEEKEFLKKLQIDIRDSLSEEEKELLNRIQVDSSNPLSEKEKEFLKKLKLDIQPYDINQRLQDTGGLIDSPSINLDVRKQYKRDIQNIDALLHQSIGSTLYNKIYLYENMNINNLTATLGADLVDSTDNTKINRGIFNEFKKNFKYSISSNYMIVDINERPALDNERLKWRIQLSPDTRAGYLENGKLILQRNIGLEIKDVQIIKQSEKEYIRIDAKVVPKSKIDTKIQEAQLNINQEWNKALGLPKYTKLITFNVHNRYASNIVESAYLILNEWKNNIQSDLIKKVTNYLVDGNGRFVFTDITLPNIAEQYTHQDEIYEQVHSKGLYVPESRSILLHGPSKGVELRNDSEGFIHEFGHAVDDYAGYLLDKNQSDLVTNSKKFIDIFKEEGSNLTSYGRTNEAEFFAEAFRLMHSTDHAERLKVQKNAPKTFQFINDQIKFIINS
3CLpro inhibitor = SARS-CoV 3CLpro protease inhibition. AID 1706. 0.14% of 290,000 active. recombinant SARS-CoV 3CLpro, quenched FRET peptide cleavage. P0C6X7. inhibition, % at 6 µM; in the data active = inhibition above about 12%
BoNT-A LC inh2 = BoNT A light chain protease inhibition. multiplex microsphere protease substrate cleavage, flow cytometry. inhibition, % at 10 µM. 0.17% of 360,000 active. AID 588499; also: plate controls were buffer without enzyme for full effect and enzyme alone for no effect
BoNTA LC inh 1 = inhibitors of Botulinum neurotoxin A light chain protease. 3% of 720 active. inhibition, % at 10 µM. multiplex microsphere protease assay, flow cytometry. shares compounds with BoNT-F LC inh; in the data active = inhibition above about 32%
BoNT-F LC CP1 = inhibitors of Botulinum neurotoxin F light chain protease. shares compounds with BoNT-F LC inh. multiplex microsphere protease cleavage assay, flow cytometry. inhibition, % at 10 µM. 720 tested, under 10 active. AID 602140; call rule not given here
Anthrax LF CP1 = Bacillus anthracis lethal factor protease inhibition | shares compounds with BoNT-F LC inh | multiplex microsphere protease cleavage assay, LF | inhibition, % at 10 µM | 720 tested, under 10 active; call rule not given here
The depositor's hits bear a star; u = inconclusive; x = no result given. A selection: hits, their analogues and other compounds. The true share with any hit is near 3.9%. Rule as the data show it, unless noted: active = inhibition above about 30%; inconclusive = no clear call, values can overlap the other calls; inactive = below that.

SMILES	Autofluor counter	BoNT-F LC inh	CCHF vOTU inh	Anthrax LF prot	3CLpro inhibitor	BoNT-A LC inh2	BoNTA LC inh 1	BoNT-F LC CP1	Anthrax LF CP1
CC(C)c1ccc(S(=O)(=O)c2cnc(=S)[nH]c2N)cc1	3254	37.3*	-3.1	-10.0	-0.3	2.5	3.2	0.9	-1.0
CCCn1c(N)c(C(=O)CSc2ncnc3sccc23)c(=O)n(C)c1=O	6233	0.2	-8.8	0.1	x	0.0	x	x	x
CCOC(=O)c1c(NC(=S)N2CCOCC2)sc(C)c1C	3766	47.5*	-0.8	4.9	3.7	2.2	-2.8	-5.6	-2.8
Cc1ccsc1/C=C/C1=Cc2c(sc(NC(=O)CSc3n[nH]c(N)n3)c2C#N)C(C)(C)C1	18756*	24.2	12.4	33.2*	3.0	44.1*	21.1	0.7	12.3
CCNc1nc(NC(C)(C)C)nc(Oc2ccc(=O)n(-c3ccccc3)n2)n1	3836	-11.6	10.1	-1.8	-4.2	-2.1	x	x	x
O=C(c1cccs1)c1ccc(-c2cccs2)s1	3150	10.6	-7.6	35.2*	-1.6	33.4*	23.4	-0.4	19.7
Nc1nc2ccccc2n1CCOc1ccc(F)cc1	4168	42.2*	-7.8	-0.9	-0.8	-3.9	-0.7	-2.0	2.9
NS(=O)(=O)c1ccc(NC(=O)CN(C(=O)C(F)(F)F)C2CCCC2)cc1	3263	-3.8	-4.5	-0.3	x	-0.3	x	x	x
c1ccc(COc2cccc(CN3CCCCC3)c2)cc1	3051	-10.4	1.7	-3.7	0.6	-1.0	x	x	x
OC1CN=C2CCCc3c2n(c2ccc(Cl)cc32)C1 (stereo not drawn)	4022	24.3	-6.7	41.7*	-1.9	54.3*	3.9	0.2	7.5
O=C1c2ccccc2C(=O)N1C1CCCCC1	3825	u	-12.3	49.8*	4.3	-3.4	1.9	-0.1	0.6
CCOc1ccc(S(=O)(=O)N2CCOCC2)cc1NC(=O)CSCc1c(C)noc1C	6040	2.5	-10.0	1.6	x	-0.6	x	x	x
Cc1cc(=O)oc2c(CN3CCCC3)c(O)c(Cl)cc12	3914	9.5	-408.6	30.5*	-1.2	-2.6	0.7	-4.9	0.8
COC(=O)c1ccccc1NC(=O)N1CCN(c2ccccc2F)CC1	2460	-2.0	3.5	-0.7	7.0	0.5	x	x	x
CSc1nc2ncc3c(n2n1)CC1c2ccccc2CCN1C3=O (stereo not drawn)	9385	-0.2	-19.1	-2.2	5.9	1.0	x	x	x
COC(=O)c1c(NC(=O)c2ccccc2[N+](=O)[O-])sc2c1CC(C)(C)NC2(C)C	6297	70.3*	-10.4	33.6*	0.3	8.3	-0.1	-2.0	4.9
COC(=O)c1ccc(CNC(=O)CCc2c[nH]c3ccccc23)cc1	3982	80.8*	4.2	9.6	-0.8	3.9	-0.3	6.1	0.6
Cc1ccc(-c2nc3s/c(=C\c4ccco4)c(=O)n3n2)cc1	7600	8.7	17.8	3.8	5.4	1.2	x	x	x
O=C(Oc1cccc(NC2=NS(=O)(=O)c3ccccc32)c1)c1cccnc1	4013	5.0	24.0	3.6	1.5	0.8	x	x	x
COC(=O)Nc1ccc(S(=O)(=O)N2CCC(C(=O)NCc3ccc4c(c3)OCO4)CC2)cc1	4252	0.7	-4.4	3.6	x	0.1	x	x	x
Cc1nc2ccccc2c(=O)n1-c1nccs1	5741	7.1	13.4	-1.8	x	0.4	x	x	x
COC(=O)c1ccc(N=NNc2ccccc2)cc1	7536	2.5	-10.7	-1.3	-4.9	-0.6	x	x	x
Clc1cccc(OCc2nc(-c3ccncc3)no2)c1	2544	44.2*	-0.1	-2.3	0.2	4.4	0.6	-4.7	0.9
O=C(NCS(=O)(=O)c1ccccc1)c1ccccc1	4447	36.0*	8.6	-1.7	-1.5	1.6	1.1	2.5	3.8
O=C(COc1ccccc1C(=O)NCC1CCCO1)Nc1ccc(Br)cc1 (stereo not drawn)	4309	-6.6	-3.4	-5.4	2.0	-1.1	x	x	x
SMILES	Autofluor counter	BoNT-F LC inh	CCHF vOTU inh	Anthrax LF prot	3CLpro inhibitor	BoNT-A LC inh2	BoNTA LC inh 1	BoNT-F LC CP1	Anthrax LF CP1
Cc1cccc(NC(=O)CCNC(=O)c2ccc(Br)cc2)c1	3862	-5.5	-11.5	4.7	2.1	-1.0	x	x	x
CN(C(=O)COc1ccccc1)c1nc(-c2ccc(F)cc2)cs1	2665	0.7	-18.9	-0.6	1.8	-0.1	x	x	x
CCOc1ccc(NC(=O)Nc2ccc(Br)cn2)cc1	2591	48.1*	5.5	1.1	1.4	3.8	0.6	-4.6	-1.7
CC1CC(C)CN(S(=O)(=O)N2CCCC(C(=O)NCCCN3CCCCC3C)C2)C1 (stereo not drawn)	5870	4.3	9.9	0.7	-5.5	0.1	x	x	x
CS(=O)(=O)Nc1ccc(C2=NN(C(=O)CCCC(=O)O)C(c3cccs3)C2)cc1 (stereo not drawn)	4361	36.8*	-324.5	-3.0	0.7	-4.3	-0.3	-3.1	-4.5
CCOc1ccc(/C=C/C2=Cc3c(sc(NC(=O)CSc4n[nH]c(N)n4)c3C#N)C(C)(C)C2)cc1	7061	37.1*	10.5	57.9*	1.9	85.4*	28.7	6.4	19.6
C=CCc1cccc(CNn2cnnc2)c1O	4273	42.6*	-10.4	3.0	-2.6	-1.2	-0.9	-0.4	-4.1
c1ccc(CCc2nn3c(Cn4cnc5ccccc54)nnc3s2)cc1	7717	-4.7	-0.9	0.9	0.8	-0.1	x	x	x
Cc1cc(C)n(-c2nnc(NC34CC5CC(CC(C5)C3)C4)nn2)n1	2849	10.6	0.9	20.0	1.3	51.7*	15.7	-5.5	21.0
CCc1ccc(/C(C)=N/NC(=O)c2c[nH]c3ccccc23)s1	u	7.6	6.1	0.9	-0.7	-0.9	x	x	x
CCOCCCNC(=O)CN1C(=O)c2cccc3cccc1c23	3541	38.9*	-7.2	-4.4	0.4	3.2	-0.9	-5.1	-2.5
COc1ccc(C(=O)N2CCN(Cc3ccc(OC)c(OC)c3)CC2)cc1	3398	43.5*	2.0	16.7	-2.8	3.7	-0.2	3.1	-0.7
COc1ccc(OC)c(Nc2nc(NCCCN(C)C)nc(N)c2[N+](=O)[O-])c1	3678	u	-1.8	31.0*	-0.9	0.7	1.3	-5.2	-2.9
COC(=O)c1cc([N+](=O)[O-])c(-n2cncn2)c([N+](=O)[O-])c1	2583	25.4	0.6	-3.6	1.9	1.1	x	x	x
CN(CC(=O)NCCc1ccc(S(N)(=O)=O)cc1)Cc1ccc(Cl)cc1Cl	5650	3.9	15.3	3.3	-1.2	-1.0	x	x	x
COc1ccc(/C=C/c2cc(C(F)(F)F)on2)cc1	3409	39.5*	-5.5	10.1	6.6	-0.4	-0.7	-3.9	-5.4
COC(=O)c1c(-c2ccccc2)csc1NC(=O)c1ccco1	9000	-8.5	-2.0	-3.1	-3.5	-0.2	x	x	x
